Experimental data: PubChem BioAssay (Tox21)
Inconclusive results are not listed. Activity calls are given as the source filed them. Unless noted, the call rests on the fitted dose curve; in most records, active means well fitted curve in the direction sought with a large enough effect in the repeat runs; inconclusive means weak or mixed curves; inactive means no such curve, though single readings can be large; an effect the other way counts as inactive or inconclusive.

How the values were obtained:
[1] = qHTS assay to identify small molecule antagonists of the retinoid-related orphan receptor gamma (ROR-gamma) signaling pathway - cell viability counter screen (AID 1159520); further: nearly all actives have a fitted effect of over 50% in size; further: potency means the concentration at half of the fitted maximal effect
In short: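 Tet-on ROR gamma CHO cells (1,000/well) were plated 4 hr, given compounds in DMSO for 2 hr at 37 C, then induced with 1 uM final doxycycline for 16 hr. Viability was read as ATP by CellTiter-Glo luminescence after 30 min.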

[2] = target: Nuclear receptor ROR-gamma (Homo sapiens) (UniProt P51449); assay: qHTS assay to identify small molecule antagonists of the retinoid-related orphan receptor gamma (ROR-gamma) signaling pathway (AID 1159521; further: nearly all actives have a fitted effect of over 50% in size; further: potency means the concentration at half of the fitted maximal effect)
In short: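 CHO cells expressing RORγ under a TET-on promoter, luciferase under RORE control. Dox 1 uM final, 16 h; compounds added 2 h prior. Luminescence decrease measured.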

[3] = qHTS assay to identify small molecule agonists of the AP-1 signaling pathway - cell viability counter screen (AID 1159525; calls by dose curve; further: nearly all actives have a fitted effect of over 55% in size; further: potency means the concentration at half of the fitted maximal effect)
In short: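 Each titration point was normalised to DMSO and tetra n-octyl ammonium bromide controls. The read was Cell Titer Glo luminescence after 30 min at RT, following 5 h compound exposure of ME-180 AP-1-bla cells at 37 °C.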

[4] = qHTS assay to identify small molecule agonists of the AP-1 signaling pathway (AID 1159526; calls by dose curve; further: on the % scale 0 is the no-effect control and ±100 the full control effect)
[5] = qHTS assay to identify small molecule agonists of the RXR signaling pathway - cell viability counter screen (AID 1159529); further: nearly all actives have a fitted effect of over 50% in size; further: potency means the concentration at half of the fitted maximal effect
In short: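 Same-well viability check after the LiveBLAzer FRET read: CellTiter-Glo added, luminescence measured after 30 min at room temperature. Reporter HEK 293T cells had been treated with compounds for 16 hr following a 5 hr preincubation.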

[6] = qHTS assay to identify small molecule antagonists of the retinoid acid receptor (RAR) signaling pathway - cell viability counter screen (AID 1159551); further: nearly all actives have a fitted effect of over 35% in size; further: potency means the concentration at half of the fitted maximal effect
In short: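 C3RL4 RARE-luciferase line; cpds + retinol 1 uM final, 6 h, 37 C/5% CO2; CellTiter-Glo ATP luminescence, 30 min RT.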

[7] = target: Retinoic acid receptor RXR-alpha (Homo sapiens) (UniProt P19793); assay: qHTS assay to identify small molecule agonists of the RXR signaling pathway (AID 1159527; calls by dose curve; further: nearly all actives have a fitted effect of over 35% in size; further: potency means the concentration at half of the fitted maximal effect)
Retinoic acid receptor RXR-alpha (Homo sapiens), sequence (P19793 whole entry, looked up): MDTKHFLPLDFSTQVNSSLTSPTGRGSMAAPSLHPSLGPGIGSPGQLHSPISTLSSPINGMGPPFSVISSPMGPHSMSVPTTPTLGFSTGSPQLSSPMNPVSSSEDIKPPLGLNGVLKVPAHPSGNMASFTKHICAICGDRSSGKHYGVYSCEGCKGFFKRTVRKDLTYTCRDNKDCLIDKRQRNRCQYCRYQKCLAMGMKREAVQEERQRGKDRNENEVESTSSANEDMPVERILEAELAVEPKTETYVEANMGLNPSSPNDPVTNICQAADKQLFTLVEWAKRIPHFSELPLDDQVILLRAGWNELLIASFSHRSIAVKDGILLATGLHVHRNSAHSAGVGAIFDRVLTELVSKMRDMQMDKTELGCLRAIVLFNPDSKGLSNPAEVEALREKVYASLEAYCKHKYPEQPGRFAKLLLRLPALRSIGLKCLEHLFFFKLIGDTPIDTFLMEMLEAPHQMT
In short: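 Beta-lactamase reporter assay, agonist format. Engineered HEK 293T line, charcoal-stripped FBS at 2%, overnight (16 hr) exposure, fluorescence at 460 and 530 nm after 405 nm excitation.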

[8] = qHTS assay to identify small molecule antagonists of the retinoic acid receptor (RAR) signaling pathway (AID 1159552; further: nearly all actives have a fitted effect of over 50% in size; further: potency means the concentration at half of the fitted maximal effect)
In short: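 Readout: luciferase luminescence, 30 min post-reagent at RT. Setup: C3RL4 RARE reporter cells, compounds plus retinol 1 uM final, 6 hr incubation at 37 C and 5% CO2.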

[9] = qHTS assay to identify small molecule agonists of the peroxisome proliferator-activated receptor delta (PPARd) signaling pathway - cell viability counter screen (AID 743211); further: nearly all actives have a fitted effect of over 55% in size; further: potency means the concentration at half of the fitted maximal effect
In short: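 Luminescent ATP viability assay (CellTiter-Glo, 30 min RT) in UAS-bla HEK293H cells carrying the PPAR delta reporter construct, 3000 cells/well, after a 17 h compound treatment at 37 C.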

[10] = target: Peroxisome proliferator-activated receptor delta (Homo sapiens) (UniProt Q03181); assay: qHTS assay to identify small molecule agonists of the peroxisome proliferator-activated receptor delta (PPARd) signaling pathway (AID 743212; calls by dose curve; further: on the % scale 0 is the no-effect control and ±100 the full control effect)
Peroxisome proliferator-activated receptor delta (Homo sapiens), sequence (Q03181 whole entry, looked up): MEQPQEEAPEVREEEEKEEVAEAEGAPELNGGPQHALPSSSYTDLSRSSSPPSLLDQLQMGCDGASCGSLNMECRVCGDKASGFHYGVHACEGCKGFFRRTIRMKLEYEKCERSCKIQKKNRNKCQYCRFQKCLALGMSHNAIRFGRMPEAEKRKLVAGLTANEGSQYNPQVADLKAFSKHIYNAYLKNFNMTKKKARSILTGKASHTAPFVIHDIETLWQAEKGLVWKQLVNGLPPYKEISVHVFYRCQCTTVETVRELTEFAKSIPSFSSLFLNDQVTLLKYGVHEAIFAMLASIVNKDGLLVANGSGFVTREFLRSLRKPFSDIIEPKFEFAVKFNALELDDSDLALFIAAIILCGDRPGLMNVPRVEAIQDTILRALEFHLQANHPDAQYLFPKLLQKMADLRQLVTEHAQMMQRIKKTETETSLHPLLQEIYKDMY
In short: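 Beta-lactamase reporter read by fluorescence (LiveBLAzer B/G FRET, 2 h, room temperature). Test agents, in DMSO, incubated at 37 C with PPARd-bla HEK293H cells.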

[11] = qHTS assay to identify small molecule antagonists of the peroxisome proliferator-activated receptor delta (PPARd) signaling pathway - cell viability counter screen (AID 743213)
In short: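 Same-well viability: cells pre-incubated 5 h, dosed with compound plus 300 nM L165041, kept 17 h at 37 C, FRET substrate 2 h RT, then CellTiter-Glo 30 min RT and luminescence.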

[12] = target: Peroxisome proliferator-activated receptor delta (Homo sapiens) (UniProt Q03181); assay: qHTS assay to identify small molecule antagonists of the peroxisome proliferator-activated receptor delta (PPARd) signaling pathway (AID 743215; active means well fitted inhibition curve with a large enough effect in the signal ratio in the repeat runs, not every such curve was filed as active; the % refers to the signal ratio;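 further: cells stimulated with agonist L165041 at 300 nM final during compound exposure; potency means the concentration at half of the fitted maximal effect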)
In short: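 HEK293H GeneBLAzer PPARd UAS-bla reporter cells; cpd + L165041 300 nM final, 17 h 37 C; LiveBLAzer B/G FRET substrate 2 h RT; fluorescence intensity read-out. Antagonist mode.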

[13] = target: Vitamin D3 receptor (Homo sapiens) (UniProt P11473); assay: qHTS assay to identify small molecule antagonists of the vitamin D receptor (VDR) signaling pathway (AID 743223; active means well fitted inhibition curve with a large enough effect in the signal ratio in the repeat runs, not every such curve was filed as active; the % refers to the signal ratio; further: potency means the concentration at half of the fitted maximal effect)
Vitamin D3 receptor (Homo sapiens), sequence (P11473 whole entry, looked up): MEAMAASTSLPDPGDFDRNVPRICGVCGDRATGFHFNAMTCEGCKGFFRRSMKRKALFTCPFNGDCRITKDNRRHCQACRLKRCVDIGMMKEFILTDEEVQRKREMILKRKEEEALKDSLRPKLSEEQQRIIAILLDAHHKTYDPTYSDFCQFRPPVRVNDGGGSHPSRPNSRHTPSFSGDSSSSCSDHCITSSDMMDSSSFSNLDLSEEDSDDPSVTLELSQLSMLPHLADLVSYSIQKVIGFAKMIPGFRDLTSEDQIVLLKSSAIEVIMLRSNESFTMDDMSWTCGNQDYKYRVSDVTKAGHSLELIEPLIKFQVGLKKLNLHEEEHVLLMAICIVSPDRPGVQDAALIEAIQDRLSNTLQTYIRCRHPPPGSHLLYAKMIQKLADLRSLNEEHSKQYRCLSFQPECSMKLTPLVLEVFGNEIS
In short: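 Agonist 1alpha,25-dihydroxyvitamin D3 (3 nM in well) was added with each compound to VDR-bla cells preincubated 4 h. Cells stood 16 h at 37C, then FRET substrate 2 h at room temperature; fluorescence intensity recorded.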

[14] = qHTS assay to identify small molecule agonists of the vitamin D receptor (VDR) signaling pathway - cell viability counter screen (AID 743224)
In short: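 Cytotoxicity counter screen: VDR-bla cells, 16 h compound exposure at 37C, 5% CO2; CellTiter-Glo luminescence, 30 min RT, same wells as bla read.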

[15] = qHTS assay to identify small molecule antagonists of the vitamin D receptor (VDR) signaling pathway - cell viability counter screen (AID 743225); further: nearly all actives have a fitted effect of over 50% in size; further: potency means the concentration at half of the fitted maximal effect
In short: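 Luminescent cell viability (CellTiter-Glo) in VDR-bla HEK 293T cells after 16 h compound exposure at 37C in the presence of 3 nM final 1-alpha,25-dihydroxy vitamin D3.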

[16] = qHTS assay to identify small molecule agonists of the farnesoid-X-receptor (FXR) signaling pathway - cell viability counter screen (AID 743218); further: nearly all actives have a fitted effect of over 45% in size; further: potency means the concentration at half of the fitted maximal effect
In short: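 Luminescence from CellTiter-Glo, read after 30 min at RT, reports viability of GeneBLAzer FXR-UAS-bla HEK 293T cells treated 16 h with compounds in the wells used for the beta-lactamase reporter.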

[17] = qHTS assay to identify small molecule antagonists of the farnesoid-X-receptor (FXR) signaling pathway - cell viability counter screen (AID 743221; active means well fitted cell-killing curve with a large enough effect in the repeat runs, not every such curve was filed as active; further: nearly all actives have a fitted effect of over 50% in size; further: potency means the concentration at half of the fitted maximal effect)
In short: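 In GeneBLAzer FXR-UAS-bla HEK 293T cells stimulated with 50 uM chenodeoxycholic acid (final), compounds acted for 16 h at 37 C. Viability was assessed afterwards by CellTiter-Glo luminescence.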

[18] = qHTS assay to identify small molecule agonists of the retinoic acid receptor (RAR) signaling pathway (AID 1159553); further: on the % scale 0 is the no-effect control and ±100 the full control effect
In short: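 RARE-luc C3RL4 cells; overnight attachment 37 C/5% CO2; compound (DMSO) 6 hr; luciferase reagent, 30 min RT; luminescence read-out.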

[19] = target: Bile acid receptor (Homo sapiens) (UniProt Q96RI1); assay: qHTS assay to identify small molecule antagonists of the farnesoid-X-receptor (FXR) signaling pathway (AID 743217; active means well fitted inhibition curve with a large enough effect in the signal ratio in the repeat runs, not every such curve was filed as active; the % refers to the signal ratio; further: on the % scale 0 is the no-effect control and ±100 the full control effect)
Bile acid receptor (Homo sapiens), sequence (Q96RI1 whole entry, looked up): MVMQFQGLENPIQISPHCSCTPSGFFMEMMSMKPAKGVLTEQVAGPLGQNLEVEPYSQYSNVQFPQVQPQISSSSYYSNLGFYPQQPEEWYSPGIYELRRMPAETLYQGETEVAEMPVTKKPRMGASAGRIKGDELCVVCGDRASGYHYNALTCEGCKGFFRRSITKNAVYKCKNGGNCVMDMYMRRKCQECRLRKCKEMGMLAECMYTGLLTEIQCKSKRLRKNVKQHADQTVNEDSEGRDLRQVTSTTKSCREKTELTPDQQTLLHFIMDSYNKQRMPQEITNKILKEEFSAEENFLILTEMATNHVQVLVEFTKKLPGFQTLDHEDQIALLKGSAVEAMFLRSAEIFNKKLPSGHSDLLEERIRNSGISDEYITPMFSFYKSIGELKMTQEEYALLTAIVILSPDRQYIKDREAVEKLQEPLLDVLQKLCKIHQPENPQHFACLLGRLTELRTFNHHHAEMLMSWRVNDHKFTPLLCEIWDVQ
In short: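 Read-out: beta-lactamase FRET fluorescence (LiveBLAzer B/G substrate, 2 h, room temperature) in GeneBLAzer FXR-UAS-bla HEK 293T cells. Compounds were co-dosed with 50 uM chenodeoxycholic acid (final) and incubated 16 h at 37 °C.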

[20] = target: Bile acid receptor (Homo sapiens) (UniProt Q96RI1); assay: qHTS assay to identify small molecule agonists of the farnesoid-X-receptor (FXR) signaling pathway (AID 743220; active means well fitted activation curve with a large enough effect in the signal ratio in the repeat runs, not every such curve was filed as active; the % refers to the signal ratio; further: on the % scale 0 is the no-effect control and ±100 the full control effect)
In short: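 FXR-UAS-bla HEK 293T cells carrying a UAS-driven beta-lactamase reporter were plated for 5 h at 37C/5% CO2, then exposed to DMSO-dissolved Tox21 10K compounds for 16 h at 37C. A LiveBLAzer B/G FRET substrate was loaded for 2 h at room temperature before fluorescence reading.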

C=CC(=O)OCCOC1C2CCC1C1CC=CC12 (stereo unspecified)
inactive: activity, negative = cytotoxicity [1] 1.32% [at 19 µM] | activity change, negative = inhibition [2] 0.993% [at 19 µM] | viability change, negative = cytotoxic [3] -20.2% [at 15.8 µM] | activation [4] -3.6% [at 15.8 µM] | activity change, negative = cytotoxicity [5] -24% [at 15.8 µM] | activity change, negative = cytotoxicity [6] -0.0183% [at 19 µM]

C1=CCCC1
inactive: Potency [1] | Potency [2] | Potency [3] | Potency [4] | Potency [7] | Potency [5] | Potency [6] | Potency [8]

C/C=C/C(=O)C1=C(C)C=CCC1(C)C
inactive: Potency [1] | Potency [2] | Potency [3] | Potency [4] | Potency [7] | Potency [5] | Potency [6]

CC1(C)[C@H](C(=O)OCc2cccc(Oc3ccccc3)c2)[C@@H]1C=C(Cl)Cl
inactive: Potency [1] | Potency [2] | Potency [3] | Potency [4] | Potency [7] | Potency [5] | Potency [6]

CC1CCC(C(C)(C)O)CC1 (stereo unspecified)
inactive: Potency [1] | Potency [2] | Potency [3] | Potency [4] | Potency [7] | Potency [5] | Potency [6]

Nc1ccc(F)c([N+](=O)[O-])c1
inactive: Potency [1] | Potency [2] | Potency [3] | Potency [4] | Potency [7] | Potency [5] | Potency [6]

[Cl][Sc]([Cl])[Cl]
inactive: Potency [1] | Potency [2] | Potency [3] | Potency [4] | Potency [7] | Potency [5] | Potency [6]

O=c1[nH]cccc1O
inactive: Potency [1] | Potency [2] | Potency [3] | Potency [4] | Potency [7] | Potency [5] | Potency [6] | Potency [8]

CCCCCCCCCCCCS(=O)(=O)Cl
inactive: activity, negative = cytotoxicity [1] -7.74% [at 19 µM] | activity change, negative = inhibition [2] 0.574% [at 19 µM] | viability change, negative = cytotoxic [3] -17.5% [at 15.8 µM] | activation [4] -7.42% [at 15.8 µM] | activation [7] -13.1% [at 15.8 µM] | activity change, negative = cytotoxicity [6] 0.197% [at 19 µM] | activity, negative = inhibition [8] -0.011% [at 19 µM]

Cc1ccc2sc3cccc(C)c3c2c1
inactive: Potency [1] | Potency [2] | Potency [3] | Potency [4] | Potency [7] | Potency [6]

CC(C)=CCC[C@H](C)CC=O
inactive: Potency [1] | Potency [2] | Potency [3] | Potency [4] | Potency [7] | Potency [5] | Potency [6]

O=C1c2ccccc2C(=O)c2c(Cl)cccc21
inactive: Potency [1] | Potency [2] | Potency [3] | Potency [4] | Potency [7] | Potency [6] | Potency [8]

CCCCCCCCOC(=O)c1cc(O)c(O)c(O)c1
active: Potency [9] 43.6 µM | Potency [11] 43.6 µM | Potency [12] 49 µM | Potency [13] 54.9 µM | Potency [14] 24.5 µM | Potency [15] 27.5 µM | Potency [1] 2.43 µM | Potency [2] 1.93 µM | Potency [3] 54.9 µM | Potency [5] 43.6 µM
inactive: outcome [10] | Potency [6] | Potency [8]

c1ccc2occc2c1
active: Potency [14] 49 µM | Potency [7] 12.3 µM
inactive: Potency [1] | Potency [2] | Potency [3] | Potency [5] | Potency [6]

Cc1c(Cl)c(=O)oc2cc(O)ccc12
inactive: Potency [1] | Potency [2] | Potency [3] | Potency [5] | Potency [6]

N#Cc1ccc(C/C(=N/NC(=O)Nc2ccc(OC(F)(F)F)cc2)c2cccc(C(F)(F)F)c2)cc1
inactive: Potency [1] | Potency [2] | Potency [3] | Potency [6]

CCCCCCCCCCCCCCCCC(C(=O)O)C(O)(CC(=O)O)C(=O)O (stereo unspecified)
inactive: outcome [10] | Potency [13] | Potency [1] | Potency [2] | Potency [6] | Potency [8] | Potency [18]
active: Potency [9] 13.3 µM | Potency [11] 18.8 µM | Potency [16] 18.8 µM | Potency [17] 23.7 µM | Potency [14] 26.6 µM | Potency [3] 21.3 µM | Potency [5] 19 µM

CCOC(=O)C1=NN(c2ccc(Cl)cc2Cl)C(C)(C(=O)OCC)C1 (stereo unspecified)
active: Potency [2] 30.6 µM
inactive: Potency [1] | Potency [3] | Potency [7] | Potency [5] | Potency [6] | Potency [8]

CC(C)(c1ccc(Oc2ccc(N)cc2)cc1)c1ccc(Oc2ccc(N)cc2)cc1
inactive: Potency [3] | Potency [5] | Potency [6] | Potency [8]
active: Potency [1] 61.1 µM | Potency [2] 61.1 µM

O=C1OC2(c3ccccc31)c1ccc(O)c(Br)c1Oc1c2ccc(O)c1Br
inactive: Potency [1] | Potency [2] | Potency [3] | Potency [5] | Potency [6] | Potency [8]

CC(C)(C)C1=CC(=O)C(C(C)(C)C)=CC1=O
active: Potency [2] 10.6 µM
inactive: Potency [1] | Potency [3] | Potency [4] | Potency [6]

C=C1C(CCl)(CCl)C2(Cl)C(Cl)C(Cl)C1(Cl)C2(Cl)Cl (stereo unspecified)
active: Potency [9] 34.3 µM | Potency [16] 48.4 µM | Potency [14] 21.6 µM | Potency [15] 48.4 µM | Potency [1] 60.4 µM | Potency [2] 48 µM | Potency [3] 43.1 µM | Potency [5] 24.3 µM
inactive: Potency [6]

O=C1CCC/C=C\CCCCCCCCCC1
inactive: Potency [9] | outcome [10] | Potency [19] | Potency [16] | outcome [20] | Potency [17] | Potency [13] | Potency [15] | Potency [1] | Potency [2] | Potency [3] | Potency [6] | Potency [8]

CCCCCCCCCCCC(=O)Cl
inactive: Potency [1] | Potency [2] | Potency [3] | Potency [6] | Potency [8]

CCCCCN=C(N)N/N=C/c1c[nH]c2ccc(OC)cc12
active: Potency [9] 8.41 µM | Potency [11] 33.5 µM | Potency [16] 13.3 µM | Potency [17] 29.8 µM | Potency [13] 13.4 µM | Potency [14] 29.8 µM | Potency [15] 16.9 µM | Potency [1] 26.6 µM | Potency [2] 33.5 µM | Potency [3] 23.9 µM | Potency [5] 7.56 µM | Potency [6] 29.8 µM | Potency [8] 13.3 µM
